PTK2B oligo ant – antagonists of Pyk2 self-association, primary screen, Q293 cells, FERM NanoBiT luminescence, HTS; Protein-tyrosine kinase 2-beta (Homo sapiens), Q14289; hits give low values; z-score (the deposit names both 25 µM and 10 µM); 99,000 tested, 0.83% active;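 active means Z-score of -3 or lower, scaled per plate to the spread of control and sample wells; inactive means z-score above -3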;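 further: negative z-score means lost luminescence so less FERM oligomerization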
Cav3 T inh – Cav3.2 calcium influx blockers – cell-based, Fluo-4 calcium fluorescence, FDSS, MLSMR library, primary screen | AID 449739, 2010 | B-score at 10 µM | Cav3.2-expressing cells; hits give low values | 100,000 tested, 4% active;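 active means single-dose well whose peak fluorescence ratio is a statistical outlier from its plate by either plate-standardised score or position-corrected B-score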
CYP2C19 inh – blockers of cytochrome P450 2C19 activity – biochemical, luminescence, ADME assay, primary screen; P33261; CYP2C19 Supersomes, luciferin-H EGE luminescence, 30 min; inhibition, % at 5 µM; 96,000 tested, 21% active;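 active means CYP2C19 inhibition above a set limit at 5 µM in the primary screen, cut at about 50% in these data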;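 further: plate controls were negative control wells for no effect and 2.5 mM tranylcypromine positive control for full effect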
Target sequence (P33261 whole entry, looked up): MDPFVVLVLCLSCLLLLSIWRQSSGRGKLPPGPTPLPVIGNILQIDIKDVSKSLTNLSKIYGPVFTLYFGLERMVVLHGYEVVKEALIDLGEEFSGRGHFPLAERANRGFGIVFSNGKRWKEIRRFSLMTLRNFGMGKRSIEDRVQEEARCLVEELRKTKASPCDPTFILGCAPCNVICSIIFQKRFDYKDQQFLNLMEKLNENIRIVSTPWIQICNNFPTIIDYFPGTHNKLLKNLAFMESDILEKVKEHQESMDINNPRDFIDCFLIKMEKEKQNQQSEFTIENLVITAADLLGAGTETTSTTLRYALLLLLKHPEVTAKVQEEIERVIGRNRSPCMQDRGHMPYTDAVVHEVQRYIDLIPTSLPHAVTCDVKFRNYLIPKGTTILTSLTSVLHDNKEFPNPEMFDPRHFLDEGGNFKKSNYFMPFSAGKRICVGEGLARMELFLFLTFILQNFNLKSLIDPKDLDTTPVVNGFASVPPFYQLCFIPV
CYP2C9 inh – blockers of cytochrome P450 2C9 activity – biochemical, luminescence, ADME assay, primary screen | P11712 | CYP2C9 Supersomes, luciferin-H conversion | inhibition, % at 5 µM | 96,000 tested, 20% active;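 active means blocking of liver enzyme CYP2C9 beyond about 50% at 5 µM, limit read from the data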
CYP2C19 act – human CYP2C19 activators, primary screen, biochemical, luminescence; recombinant CYP2C19, luciferin-H EGE luminescence; hits give high values; 0 = fully inhibited enzyme, 1 = untreated enzyme; activation factor at 5 µM; 96,000 tested, under 10 active; AID 1025, 2008;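 active means activation factor of at least 2 at 5 µM in the primary screen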;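 further: 0 = wells with 2.5 mM tranylcypromine and 1 = vehicle-only wells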
CYP2C9 activ – human CYP2C9 activators, primary screen, biochemical, luminescence | recombinant CYP2C9, luciferin-H conversion; hits give high values; factor 1 = untreated enzyme, 0 = blocked | activation factor at 5 µM | 96,000 tested, 1.4% active | Cytochrome P450 2C9 (Homo sapiens), P11712;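 active means activation factor of 2 or more for CYP2C9 at a 5 µM dose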;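 further: 0 = sulfaphenazole-blocked wells and 1 = vehicle-only wells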
Numbers without * were called inactive. An excerpt weighted towards active compounds, which were near 27% of everything screened.

Results for O=C(COC(=O)Cc1ccc(S(=O)(=O)N2CCOCC2)s1)NCc1ccc(Cl)cc1 ?
PTK2B oligo ant: -1.5; Cav3 T inh: 0.827; CYP2C19 inh: 73.3*; CYP2C9 inh: 86.2*; CYP2C19 act: 0.3; CYP2C9 activ: 0.1

How did CCCCCCOC(=O)c1ccc(NC(=O)c2cc(OC)c(OC)c(OC)c2Br)cc1 do in these assays?
PTK2B oligo ant: 0.45; Cav3 T inh: -2.07; CYP2C19 inh: 44.3; CYP2C9 inh: 64.5*; CYP2C19 act: 0.6; CYP2C9 activ: 0.4

Results for COC(=O)c1sccc1NC(=O)CSc1ccccc1NS(=O)(=O)c1ccc(Br)cc1 ?
PTK2B oligo ant: 0.37; Cav3 T inh: -3.01; CYP2C19 inh: 18.7; CYP2C9 inh: 79.8*; CYP2C19 act: 0.8; CYP2C9 activ: 0.2

How did CCOc1ccc(C)cc1S(=O)(=O)Nc1cccnc1 do in these assays?
PTK2B oligo ant: 0.13; Cav3 T inh: 0.121

Results for CCOC(=O)c1sc2ncnc(NCc3ccco3)c2c1C ?
PTK2B oligo ant: 0.07; Cav3 T inh: 0.00326; CYP2C19 inh: 41.4; CYP2C9 inh: 38.5; CYP2C19 act: 0.6; CYP2C9 activ: 0.6

How did O=C(c1c(F)c(F)c(F)c(F)c1F)N1CCN(c2cccc(C(F)(F)F)c2)CC1 do in these assays?
PTK2B oligo ant: 0.85; CYP2C19 inh: 28.9; CYP2C9 inh: 34.6; CYP2C19 act: 0.7; CYP2C9 activ: 0.7

Results for O=C(c1cc(-c2ccncc2)nc2ccc(Cl)cc12)N1CCN(C(=O)C2CCCO2)CC1 (centres undefined) ?
PTK2B oligo ant: 0.52; Cav3 T inh: 0.258; CYP2C19 inh: 46.9; CYP2C9 inh: 73.6*; CYP2C19 act: 0.5; CYP2C9 activ: 0.3

Results for CC1(C(=O)N(c2ccccc2)C(C(=O)NC2CCCC2)c2ccccn2)CC(=O)N=C2C=CC=CN21 (centres undefined) ?
PTK2B oligo ant: 0.61; Cav3 T inh: -1.38; CYP2C19 inh: -26.9; CYP2C9 inh: -27.3; CYP2C19 act: 1.3; CYP2C9 activ: 1.3

Results for Cc1ccc(S(=O)(=O)N2CCN(C(=O)N(c3ccccc3)c3ccccc3)CC2)cc1 ?
PTK2B oligo ant: -0.95; Cav3 T inh: -1.22; CYP2C19 inh: 51.4*; CYP2C9 inh: 51.6*; CYP2C19 act: 0.5; CYP2C9 activ: 0.5

Results for COc1ccc([C@H]2/C=C\CN(C(=O)c3ccccc3)[C@@H](C)C(=O)N2Cc2ccc(F)cc2)cc1 ?
Cav3 T inh: -0.879

What do the screens show for `Cc1cccc2cc(C#N)c(NCCNC(=O)NC3CCCCC3)nc12`?
PTK2B oligo ant: 0.58; Cav3 T inh: -0.144; CYP2C19 inh: 8.6; CYP2C9 inh: -50.9; CYP2C19 act: 0.9; CYP2C9 activ: 1.5

How did CN(C(=O)CSc1nc(-c2ccc(F)cc2)cs1)C1CCS(=O)(=O)C1 (centres undefined) do in these assays?
PTK2B oligo ant: 0.53; Cav3 T inh: 0.363; CYP2C19 inh: 37.3; CYP2C9 inh: -264.2; CYP2C19 act: 0.6; CYP2C9 activ: 3.6*

Results for Cn1cc(Br)c(C(=O)NNC(=O)c2cccc(Br)c2)n1 ?
PTK2B oligo ant: -0.01; CYP2C19 inh: -10.4; CYP2C9 inh: -87.4; CYP2C19 act: 1.1; CYP2C9 activ: 1.9

What do the screens show for `C=CCn1c(SCC(=O)Nc2cc3oc4ccccc4c3cc2OC)nnc1-c1cnccn1`?
PTK2B oligo ant: -1.83; Cav3 T inh: -4.19*; CYP2C19 inh: 75.2*; CYP2C9 inh: 95.0*; CYP2C19 act: 0.2; CYP2C9 activ: 0.1

What do the screens show for `O=C(NCc1ccc(F)cc1)C(=O)NCC1OCCN1S(=O)(=O)c1cccs1` (centres undefined)?
Cav3 T inh: -1.22

How did COc1cc(C(CCN2CCCCC2)c2c(OC)cc(OC)c3c(C)cc(=O)oc23)cc(OC)c1OC (centres undefined) do in these assays?
Cav3 T inh: 0.952

Results for O=C(NCC1CCCO1)c1onc(CSc2ccc(Cl)cc2)c1C(=O)O (centres undefined) ?
Cav3 T inh: 0.787; CYP2C19 inh: 18.9; CYP2C9 inh: 51.2*; CYP2C19 act: 0.8; CYP2C9 activ: 0.5

What do the screens show for `Nc1nc(SCC(=O)NCCC(c2ccccc2)c2ccccc2)n[nH]1`?
Cav3 T inh: 0.0261; CYP2C19 inh: 95.6*; CYP2C9 inh: 70.8*; CYP2C19 act: 0; CYP2C9 activ: 0.3

Screens as filed in PubChem.
